# Laboratory results taken from the supplement of paper PMC4166925.
# ± gives the standard deviation of the averaged measurements. Over roughly 33,000 sequences, “E-score (dimensionless, -0.5 to 0.5)” has its median near -0.046; the highest 2% begin near 0.36. For the sample, the highest values were picked, then their nearest neighbours and some sequences at random.
# Test system: T1, SpTbr T-box DNA-binding domain (GST fusion)
# T1 sequence: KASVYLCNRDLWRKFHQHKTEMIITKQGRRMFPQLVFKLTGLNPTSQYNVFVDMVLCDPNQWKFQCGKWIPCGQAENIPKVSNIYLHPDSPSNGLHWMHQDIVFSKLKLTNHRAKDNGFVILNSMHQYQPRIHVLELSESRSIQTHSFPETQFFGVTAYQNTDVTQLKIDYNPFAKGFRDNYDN
# Test: PBM E-score of 8-mer (E-score (dimensionless, -0.5 to 0.5)); Tbr is Tbrain of the sea star Patiria miniata (Pm) or the sea urchin Strongylocentrotus purpuratus (Sp); higher = stronger binding preference
# Settings: the construct has about 5 more residues each side
# Experimental: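 Universal protein-binding microarray (Agilent AMADID 016060, 60-bp probes with a 35-bp variable region) incubated with 200 nM GST-fused Strongylocentrotus purpuratus Tbr T-box DNA-binding domain (residues 362-554) in PBS pH 7.5. Scored for every ungapped 8-mer (given with its reverse complement) as E-score (range -0.5 to 0.5; >0.45 counts as bound) and Z-score of median probe intensity. Two replicate arrays (datasets 1 and 2).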
# 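Further: protein at 200 nM in PBS on universal double-stranded arrays.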
row,Sequence,PBM E-score of 8-mer
1,ACACCTCC,0.4854 ± 0.0043
2,CTAGGTGA,0.356 ± 0.026
3,CTATCCTA,-0.171 ± 0.0083
4,CCCACGCC,0.163 ± 0.014
5,CATGCGCC,-0.226 ± 0.0069
6,GTCTCTCA,0.0648 ± 0.045
7,CTTTTTTC,-0.0265 ± 0.039
8,GAAGGTAC,-0.239 ± 0.019
9,ACAGTTGA,0.2 ± 0.059
10,AGCACTCA,0.079 ± 0.03
11,GACAACAC,0.385 ± 0.0048
12,CAGTAACC,0.048 ± 0.029
13,AGCGTGAC,0.3372 ± 0.0013
14,ACCGACAA,-0.0797 ± 0.034
15,CGTGTGAA,0.4643 ± 0.0031
16,ACCCGAGA,0.0223 ± 0.0071
17,CGTTAAAA,0.0585 ± 0.1
18,AAGAAGTA,-0.119 ± 0.082
19,AACGTTTC,-0.191 ± 0.019
20,CCAGGTGC,0.3516 ± 0.00069
21,ATGTGAGC,0.06995 ± 0.00026
22,CCACACTC,0.374 ± 0.015
23,ACAGCCAA,0.00932 ± 0.037
24,CGTGCTCA,-0.0222 ± 0.013
25,GACAACAA,0.215 ± 0.015

row,Sequence,PBM E-score of 8-mer
1,ACGGCGTG,0.232 ± 0.0069
2,CGTGAGGA,0.178 ± 0.011
3,CTTGACAC,0.436 ± 0.0093
4,ACACTTTG,0.379 ± 0.005
5,ATCTAGAA,-0.151 ± 0.049
6,AAGTGCGC,0.194 ± 0.018
7,ATACTTGG,-0.22 ± 0.046
8,ATAGGGAG,-0.00632 ± 0.036
9,CGCGCAAC,0.173 ± 0.066
10,CTAGCTAA,0.041 ± 0.025
11,GAGTTGGA,-0.0967 ± 0.023
12,ACCATAGC,0.0118 ± 0.017
13,GTCGCGAC,0.362 ± 0.019
14,ACGCTCAG,0.0449 ± 0.0089
15,GCAGTGGA,-0.261 ± 0.065
16,TCAACAAA,-0.0651 ± 0.048
17,GCTTTGCA,0.0233 ± 0.069
18,TGAGCCAA,-0.229 ± 0.019
19,CGAAGCCG,0.244 ± 0.045
20,CGGTTAAA,-0.129 ± 0.16
21,GGTAGGCA,-0.079 ± 0.028
22,AGACTGAT,-0.168 ± 0.062
23,TAGTGCGA,0.4025 ± 0.0017
24,ATGGGGGC,-0.283 ± 0.021
25,CCGTGTCA,0.176 ± 0.013

row,Sequence,PBM E-score of 8-mer
1,CGAAGACC,-0.109 ± 0.036
2,ATGGCACC,0.3573 ± 0.0028
3,ATTCCCAA,-0.227 ± 0.012
4,ACGGCAGT,-0.173 ± 0.031
5,AGTTGTCG,0.293 ± 0.033
6,CTTCACCC,0.123 ± 0.04
7,TGTGAGAA,0.4336 ± 0.0026
8,AAATCGTT,-0.0755 ± 0.038
9,GGTTGTCA,0.338 ± 0.0013
10,CTCTGGGC,-0.112 ± 0.012
11,AGACTTTC,0.00343 ± 0.055
12,GGCTCACA,0.161 ± 0.053
13,CGCGACAA,0.309 ± 0.0049
14,AGTCTCTC,-0.105 ± 0.029
15,CCAAGAGC,-0.28 ± 0.06
16,CTTTCACC,0.0179 ± 0.03
17,AGACCTCA,0.1 ± 0.022
18,GTCACAGA,0.0552 ± 0.0087
19,CATGCCCC,-0.219 ± 0.047
20,AGTGAGAG,0.3 ± 0.0092
21,CACCTGGA,0.297 ± 0.025
22,CACGTGAC,0.286 ± 0.042
23,CACCTGAC,0.374 ± 0.0049
24,GCGTGACA,0.345 ± 0.023
25,AGGTGCCC,0.00863 ± 0.0099

row,Sequence,PBM E-score of 8-mer
1,CAGGTCTA,-0.191 ± 0.055
2,TCGCGAGA,0.367 ± 0.01
3,ACACCTCA,0.4607 ± 0.0039
4,AGTGTGTG,0.36 ± 0.023
5,GCTCGCCC,-0.196 ± 0.039
6,ACCTCACC,0.224 ± 0.017
7,AAAAGTGA,0.169 ± 0.069
8,CTCTCCAC,0.0528 ± 0.073
9,ACAATCAG,-0.0516 ± 0.0027
10,GTCACAAC,0.293 ± 0.0073
11,CATGTCGA,-0.0673 ± 0.11
12,AATGTTAT,0.0346 ± 0.014
13,CTGGCACC,0.367 ± 0.018
14,AGCGTGAA,0.413 ± 0.018
15,CCGTGCCC,-0.244 ± 0.013
16,ATGGTGCG,0.206 ± 0.037
17,AGGTGACA,0.469 ± 0.015
18,TAACATTA,-0.0674 ± 0.087
19,AGGTGACG,0.453 ± 0.0078
20,CACCTTCA,0.412 ± 0.0047
21,CGGTGTAG,0.17 ± 0.083
22,ATGTGCCA,0.374 ± 0.01
23,GCGTGCTA,0.21 ± 0.019
24,CTGTCACA,0.358 ± 0.01
25,GAACACCC,0.116 ± 0.0077

row,Sequence,PBM E-score of 8-mer
1,ATATTAAA,-0.0775 ± 0.025
2,AACACCCG,0.404 ± 0.01
3,ATCTCACA,0.372 ± 0.0029
4,CGGGTGCC,0.18 ± 0.0043
5,CCAACACG,0.232 ± 0.013
6,GACCAGTC,-0.333 ± 0.075
7,AACCTATA,-0.123 ± 0.024
8,CCACCACC,0.101 ± 0.038
9,TAAGAACA,-0.0304 ± 0.082
10,GCTACTAC,0.013 ± 0.035
11,CGTGGTCC,-0.204 ± 0.045
12,CTACTTGA,0.0916 ± 0.062
13,AACACCAG,0.317 ± 0.028
14,GTACTTGA,0.0232 ± 0.044
15,CAGCTACG,-0.036 ± 0.0027
16,GCGAACGA,0.283 ± 0.035
17,AAGTGTGT,0.331 ± 0.0059
18,AATCTCTA,-0.14 ± 0.0019
19,CGCGCGAC,0.284 ± 0.015
20,CGAAAACG,0.0298 ± 0.05
21,GCGTGCGA,0.317 ± 0.025
22,GGTGATAA,0.37553 ± 0.00031
23,GACCACCC,-0.0294 ± 0.0021
24,GGGTGTAA,0.386 ± 0.0076
25,AGATCCAT,-0.205 ± 0.039

row,Sequence,PBM E-score of 8-mer
1,ACACCAAA,0.315 ± 0.013
2,ATCACAGG,0.227 ± 0.05
3,ATGCGCTC,-0.175 ± 0.02
4,ATGCTAAC,0.0372 ± 0.018
5,AGGGGTGG,0.147 ± 0.069
6,AACGCCTG,0.292 ± 0.006
7,CGGAATGC,-0.214 ± 0.051
8,CAGTGCGA,0.386 ± 0.0039
9,CTCACGCC,0.397 ± 0.039
10,AGGTGACC,0.151 ± 0.0043
11,ATCGACAC,0.389 ± 0.013
12,ATGACAAA,-0.0554 ± 0.028
13,GGTCAACA,0.114 ± 0.02
14,CAGCCTCC,-0.239 ± 0.021
15,CGCATATC,-0.0822 ± 0.013
16,ATGACACG,0.315 ± 0.035
17,CAGCTGCC,-0.0128 ± 0.074
18,CGAAATCG,0.2456 ± 0.0015
19,AACAATGA,0.0839 ± 0.096
20,AATCTCAC,0.366 ± 0.016
21,GTTGTCGA,0.271 ± 0.0066
22,GACTCTCA,0.0161 ± 0.056
23,ATAGTGTA,0.0763 ± 0.038
24,CGCACCAG,0.242 ± 0.0071
25,CATGAATC,0.0324 ± 0.072

row,Sequence,PBM E-score of 8-mer
1,AGAGTGGG,-0.128 ± 0.066
2,ACACTCCT,0.193 ± 0.021
3,GAAGTCGA,0.107 ± 0.051
4,GGGGGCGA,-0.0505 ± 0.016
5,TGTGCCAA,0.364 ± 0.021
6,ACACTTAG,0.383 ± 0.038
7,GTGTTAGA,0.384 ± 0.0066
8,CGTGCGAC,0.238 ± 0.029
9,CCAACACC,0.4264 ± 0.0023
10,CACACTCA,0.407 ± 0.0072
11,AAGTGCCA,0.4045 ± 0.0038
12,AGCTGCCA,0.111 ± 0.099
13,AAAGGTGA,0.316 ± 0.0022
14,CGGAGATA,0.0372 ± 0.0019
15,CCTATGCG,0.00647 ± 0.019
16,CAGTGCGC,0.00847 ± 0.051
17,AGGCGTGC,0.236 ± 0.052
18,GAGTTACC,0.144 ± 0.011
19,ATAGCACG,0.34 ± 0.0094
20,ATAGAGTC,-0.206 ± 0.0048
21,ATTGTCAC,0.399 ± 0.013
22,AAGGTGCC,0.364 ± 0.0073
23,AACACCTT,0.479 ± 0.0049
24,ATGGGAGC,-0.168 ± 0.01
25,CACCTCAC,0.444 ± 0.012

row,Sequence,PBM E-score of 8-mer
1,CGTTAACA,0.4129 ± 0.0026
2,AAGCGTGT,0.288 ± 0.012
3,TGCGTGAA,0.3936 ± 0.0023
4,CTCGTATA,-0.142 ± 0.0069
5,AAAGTGCG,0.337 ± 0.006
6,ATTCACTG,0.0169 ± 0.045
7,AACGTGTA,0.135 ± 0.074
8,AGACTTTG,-0.0212 ± 0.042
9,GTCACCTA,0.392 ± 0.017
10,GACACGTA,0.29 ± 0.0077
11,CCTGGAGC,-0.16 ± 0.026
12,ATTTCGCC,-0.0532 ± 0.044
13,CACAACAC,0.3898 ± 0.0017
14,AAGGTGGT,0.247 ± 0.033
15,CCGGACGA,-0.223 ± 0.017
16,ACGTAGGG,-0.127 ± 0.051
17,CCGCGAGA,0.224 ± 0.037
18,AGGGTGAG,0.216 ± 0.048
19,GTCACCCA,0.203 ± 0.0083
20,CACATTCA,0.21 ± 0.041
21,AACGCAAA,0.0563 ± 0.092
22,AACTTGTC,0.355 ± 0.03
23,CACCTTGA,0.367 ± 0.042
24,ATCGCACA,0.366 ± 0.0063
25,AACGTGTG,0.4114 ± 0.0041

row,Sequence,PBM E-score of 8-mer
1,ATCCTGTG,0.00404 ± 0.015
2,TAAATGTA,-0.0999 ± 0.021
3,CGGTGGCA,0.186 ± 0.053
4,AACCACGG,0.0188 ± 0.11
5,AGTCGACA,0.179 ± 0.051
6,ATACGCAC,0.153 ± 0.063
7,AACACGTC,0.372 ± 0.009
8,CGATACCC,-0.00698 ± 0.068
9,AATCTCAG,-0.0558 ± 0.035
10,ATTGCGAC,-0.0335 ± 0.048
11,TAGGGCGA,-0.00769 ± 0.086
12,AGCACCTG,0.398 ± 0.0042
13,TATTCGAA,-0.0307 ± 0.088
14,AAACTGAG,-0.1 ± 0.018
15,CGTGCGCA,0.155 ± 0.0026
16,GGTGGCAA,0.4 ± 0.011
17,CGGCGCTA,0.152 ± 0.019
18,ATTCGCAA,0.29 ± 0.016
19,CACACCAC,0.394 ± 0.015
20,AATTCACG,0.345 ± 0.01
21,ATCACAAA,0.106 ± 0.014
22,ACGTCACG,0.217 ± 0.057
